# Reference: PubChem BioAssay
# Active and inactive are the calls of the source. Unless noted, the rule behind the calls is not given here.
# Tests used:
# [1] = compound effects on lung adenocarcinoma cell viability – A549, calcein-AM fluorescence, 48 h, basal, profiling panel (AID 1162); conditions: higher = more signal; note: test concentration not given here
# [2] = compound effects on differentiated 3T3-L1 adipocyte viability – cell-based, 3T3-L1 adipocytes, calcein-AM fluorescence, 48 h, basal, profiling panel (AID 1163); conditions: 3T3-L1 adipocytes viability, higher = more signal; note: test concentration not given here
# [3] = compound effects on hepatocellular carcinoma cell viability – HepG2, calcein-AM fluorescence, 48 h, basal, profiling panel (AID 1164); conditions: higher = more signal; note: test concentration not given here
# [4] = compound effects on multiple myeloma cell viability – MM1S, calcein-AM fluorescence, 48 h, basal, profiling panel (AID 1165); conditions: higher = more signal; note: test concentration not given here
# [5] = calcein-AM signal in unstimulated myeloma cells – cell-based, calcein-AM fluorescence, 48 h, PK04 Diversity Set, profiling panel (AID 1166); conditions: RPMI8226 myeloma viability, higher = more signal;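 note: cells grown under basal conditions without added stimulus; test concentration not given here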
# [6] = JC-1 mitochondrial signal, unstimulated HepG2 cells – cell-based, JC-1 fluorescence, 24 h, 100 nL compound, profiling panel (AID 1167); conditions: HepG2 mitochondrial potential, higher = more signal; note: test concentration not given here
# [7] = JC-1 mitochondrial signal, unstimulated adipocytes – cell-based, JC-1 fluorescence, 3T3-L1 adipocytes, 24 h, 100 nL compound, profiling panel (AID 1168); conditions: JC-1 mitochondrial fluorescence, higher = more signal, called active from +8 up or from −8 down; note: test concentration not given here
# [8] = JC-1 mitochondrial signal, unstimulated myeloma cells – cell-based, JC-1 fluorescence, RPMI8226, 24 h, 100 nL compound, profiling panel (AID 1169); conditions: JC-1 mitochondrial potential fluorescence, higher = more signal; note: test concentration not given here
# [9] = JC-1 mitochondrial signal, unstimulated MM1S myeloma – cell-based, JC-1 fluorescence, 24 h, 100 nL compound, profiling panel (AID 1170); conditions: MM1S mitochondrial potential, higher = more signal; note: test concentration not given here
# [10] = resazurin metabolic signal in A549 cells – cell-based, resazurin fluorescence, 24 h, PK04 Diversity Set, profiling panel (AID 1171); conditions: A549 viability, higher = more signal, called active from +8 up or from −8 down; note: test concentration not given here
# [11] = resazurin metabolic signal in HepG2 cells – cell-based, resazurin fluorescence, 24 h, PK04 Diversity Set, profiling panel (AID 1172); conditions: HepG2 viability, higher = more signal; note: test concentration not given here
# [12] = budding yeast growth changes without added modifier – OD600, strain BY4716, 24 h, basal condition, primary screen (AID 1173); conditions: S. cerevisiae BY4716 growth, OD600, 24 h; higher = more signal, called active from +8 up or from −8 down
# [13] = viability profiling in MM1S myeloma cells – cell-based, resazurin fluorescence, basal, 24 h, PK04 Diversity Set, profiling panel (AID 1174); conditions: higher = more signal, called active from +8 up or from −8 down; note: test concentration not given here
# [14] = biological target: Dihydroorotate dehydrogenase (quinone), mitochondrial (Plasmodium falciparum (isolate 3D7)) (UniProt Q08210); experiment: inhibition of P. falciparum DHODH – biochemical, C-terminal His tag, absorbance 600 nm, primary screen (AID 1175); conditions: PfDHODH enzyme, DCIP absorbance 600 nm; higher = more signal, called active from +8 up or from −8 down;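 note: recombinant parasite enzyme with a five histidine tag at its C terminus; test concentration not given here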
# [15] = inhibition of PAO1 biofilm formation – strain PAO1, LB-PBS medium, absorbance 600 nm, primary screen (AID 1176); note: test concentration not given here; conditions: P. aeruginosa PAO1 growth/biofilm, A600, 12 h; higher = more signal
# [16] = growth modulation of vineyard yeast isolate – strain RM11-1a, OD600, basal, 24 h, primary screen (AID 1177);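 note: cultures grown under basal conditions with no added stressor; test concentration not given here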; conditions: S. cerevisiae RM11-1a growth, OD600, 24 h; higher = more signal, called active from +8 up or from −8 down
# [17] = growth of efflux-deficient E. coli DRC39 – strain DRC39, OD650, 24 h, E. coli filamentation inducers, primary screen (AID 1178);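 note: growth measured as culture turbidity by optical density at 650 nm; test concentration not given here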; conditions: E. coli DRC39 acrAB, higher = more signal, called active from +8 up or from −8 down
# [18] = growth of efflux-deficient E. coli DRC39 – strain DRC39, OD650, 48 h, E. coli filamentation inducers, primary screen (AID 1179);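 note: screen aims at cell division blockers that make cells filament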; conditions: E. coli DRC39 delta-acrAB growth, higher = more signal, called active from +8 up or from −8 down
# [19] = viability profiling in RPMI8226 myeloma cells – cell-based, resazurin fluorescence, basal, 24 h, PK04 Diversity Set, profiling panel (AID 1180); conditions: higher = more signal;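 note: RPMI8826 multiple myeloma cell line at 5000 cells per well; test concentration not given here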
# [20] = biological target: E3 ubiquitin-protein ligase XIAP (Homo sapiens) (UniProt P98170); experiment: small molecules binding XIAP protein – biophysical, small-molecule microarray, fluorescence 635 nm, primary screen (AID 1181); conditions: higher = more signal;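 note: score merges 667 nm emission and signal to noise over triplicate slides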
# Chain of E3 ubiquitin-protein ligase XIAP (Homo sapiens) (P98170 whole entry, looked up): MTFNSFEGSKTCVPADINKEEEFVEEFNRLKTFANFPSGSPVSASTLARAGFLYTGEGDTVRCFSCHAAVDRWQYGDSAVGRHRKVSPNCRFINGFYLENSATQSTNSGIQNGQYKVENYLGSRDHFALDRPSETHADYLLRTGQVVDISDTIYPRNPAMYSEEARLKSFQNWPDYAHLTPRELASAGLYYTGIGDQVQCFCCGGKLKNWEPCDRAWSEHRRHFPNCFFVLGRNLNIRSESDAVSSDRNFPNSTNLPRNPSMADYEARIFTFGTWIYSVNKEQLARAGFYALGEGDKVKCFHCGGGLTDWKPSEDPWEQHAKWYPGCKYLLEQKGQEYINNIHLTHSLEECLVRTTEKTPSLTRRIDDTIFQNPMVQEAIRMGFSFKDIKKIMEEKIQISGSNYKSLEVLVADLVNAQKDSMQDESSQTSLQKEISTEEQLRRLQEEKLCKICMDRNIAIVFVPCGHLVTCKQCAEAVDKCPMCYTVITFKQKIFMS
# Chain of Dihydroorotate dehydrogenase (quinone), mitochondrial (Plasmodium falciparum (isolate 3D7)) (Q08210 whole entry, looked up): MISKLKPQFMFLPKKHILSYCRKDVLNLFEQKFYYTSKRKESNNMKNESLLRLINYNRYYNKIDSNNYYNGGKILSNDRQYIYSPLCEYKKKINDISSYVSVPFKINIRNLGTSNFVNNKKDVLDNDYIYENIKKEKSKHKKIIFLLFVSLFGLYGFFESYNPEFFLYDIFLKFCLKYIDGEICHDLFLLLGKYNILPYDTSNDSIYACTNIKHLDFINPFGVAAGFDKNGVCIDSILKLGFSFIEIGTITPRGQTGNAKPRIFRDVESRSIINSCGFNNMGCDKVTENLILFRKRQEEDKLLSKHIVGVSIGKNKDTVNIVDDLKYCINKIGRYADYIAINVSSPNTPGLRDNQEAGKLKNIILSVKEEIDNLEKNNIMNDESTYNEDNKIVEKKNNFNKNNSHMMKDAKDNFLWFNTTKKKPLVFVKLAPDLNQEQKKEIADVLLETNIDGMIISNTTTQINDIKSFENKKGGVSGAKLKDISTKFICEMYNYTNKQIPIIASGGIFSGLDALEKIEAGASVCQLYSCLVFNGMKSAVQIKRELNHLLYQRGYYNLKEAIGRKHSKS
Compound,z-score [1],z-score [2],z-score [3],z-score [4],z-score [5],z-score [6],z-score [7],z-score [8],z-score [9],z-score [10],z-score [11],z-score [12],z-score [13],composite z-score [14],z-score [15],z-score [16],z-score [17],z-score [18],z-score [19],composite z-score [20]
C=C[C@@H](C)[C@H](OC(=O)Nc1ccc(SC)cc1)c1ccc(OCCO)cc1,-0.848,0.54,0.0237,0.191,0.794,-0.692,0.396 (inactive),0.917,-1.13,-0.0363 (inactive),0.571,-3.42 (inactive),-0.0261 (inactive),-1.16 (inactive),0.638 (inactive),0.0728 (inactive),-0.217 (inactive),0.511 (inactive),0.152,-0.111
O=C(NC1CC1)[C@@H]1c2ccccc2C(=O)N(Cc2ccccc2)[C@H]1c1ccc(CO)cc1,1.3,-0.429,1.46,0.293,0.217,2.33,1.07 (inactive),0.135,-0.319,0.139 (inactive),0.0991,0.172 (inactive),-0.556 (inactive),-0.0098 (inactive),-0.149 (inactive),0.0831 (inactive),0.693 (inactive),1.58 (inactive),0.904,0.159
COc1ccc(C(O)C2C=CC3C(=O)N(c4ccccc4)C(=O)C3N2Nc2ccccc2)cc1OCc1ccccc1 (stereo not given),0.677,-1.4,1.29,0.337,-0.29,-1.02,-0.514 (inactive),-0.307,-0.699,0.789 (inactive),-1.04,-2.82 (inactive),-1.24 (inactive),0.416 (inactive),1.67 (inactive),0.0482 (inactive),-0.628 (inactive),-0.131 (inactive),-1.2,0.0714
[N-]=[N+]=Nc1ccccc1C[C@@]1(C(=O)O)N=C(c2ccc(OCCCO)cc2)O[C@@H]1c1ccccc1,-0.0649,-0.532,-0.222,-1.78,-1.26,-1.65,-0.0754 (inactive),0.00697,-0.187,0.293 (inactive),1.06,-2.01 (inactive),-0.161 (inactive),0.624 (inactive),0.342 (inactive),-0.583 (inactive),-0.26 (inactive),-0.523 (inactive),0.229,0.427
